PfHsp40 yeast: compounds rescuing yeast from Plasmodium falciparum HSP40 toxicity | S. cerevisiae expressing PfHsp40, growth rescue, ATP luminescence | growth rescue, % at 12.5 µM | 340,000 compounds, 0.68% hits; in the data active = growth rescue above about 28%, passing the limit was not always enough;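 also: yeast W303a lacking pdr1 and pdr3 grown in galactose medium; growth measured after three days at 30 °C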
TcdB GH inh: blocks C. difficile toxin B glycohydrolase activity; TcdB glycohydrolase enzymatic assay, plate reader; inhibition, % at 9.99 µM; 350,000 compounds, 0.24% hits; AID 652162; in the data active = inhibition above about 10%
Mtb BioA inh: BioA (M. tuberculosis) enzyme inhibition. AID 602481. purified M. tuberculosis BioA enzyme, plate reader. 360,000 compounds, 0.096% hits. inhibition, % at 9.99 µM; in the data active = inhibition above about 40%
VHR inh abs: blocks human VHR1 dual specificity phosphatase. AID 1654. recombinant VHR phosphatase, pNPP absorbance. P51452. inhibition, % at 13.3 µM. 290,000 compounds, 0.52% hits; in the data active = inhibition above about 50%
Yp Topo-I inh: inhibitors of Yersinia pestis topoisomerase I. Y. pestis Topo-I cleavage product accumulation, plate reader. activity, % at 10 µM. 360,000 compounds, 0.064% hits. AID 504884; in the data active = activity above about 50%, passing the limit was not always enough
BH1578 lux ind: inducers of Vibrio cholerae quorum light production without autoinducers; V. cholerae BH1578 lux reporter, luminescence, 6 h; activation, % at 18.7 µM; 350,000 compounds, 0.16% hits; AID 588436; in the data active = activation mostly above about 9.7%, no sharp cut-off
HeLa tox: cytotoxicity in HeLa cells at 24 hours; shares compounds with BH1578 lux ind; HeLa viability, CellTiter-Glo ATP luminescence; activity change, negative = cytotoxicity, % at 35 µM; 25 tested, under 10 active; AID 624140;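 active = signal drop with fitted half-maximal concentration at or below twice the highest valid dose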
An asterisk follows results filed as active. This is a sample that favours compounds with a hit; in the whole collection about 1.2% have one here.

Results for Cc1ccc(S(=O)(=O)Nc2ccccn2)c(C)c1 ?
TcdB GH inh: 2; Mtb BioA inh: -1; Yp Topo-I inh: 9; BH1578 lux ind: 1

Results for C=CCOc1c(Br)cc(/C=C2\SC(=Nc3ccccc3)NC2=O)cc1OC ?
PfHsp40 yeast: 0; TcdB GH inh: 0; Mtb BioA inh: 0; VHR inh abs: 21; Yp Topo-I inh: 57*; BH1578 lux ind: 1

What do the screens show for `COc1ccc(-c2sc3ccccc3c2C#CCCO)cc1`?
PfHsp40 yeast: 41*; TcdB GH inh: 1; Mtb BioA inh: -1; VHR inh abs: 25; Yp Topo-I inh: 13; BH1578 lux ind: -1

Results for CCCn1nnnc1NCc1ccc(F)cc1 ?
PfHsp40 yeast: -2; TcdB GH inh: 0; VHR inh abs: -23; Yp Topo-I inh: -5; BH1578 lux ind: inactive

How did O=C(c1ccc(Cl)c(S(=O)(=O)NCc2ccccc2)c1)N1CCN(c2ccccn2)CC1 do in these assays?
PfHsp40 yeast: -2; TcdB GH inh: 0; Mtb BioA inh: 0; VHR inh abs: 54*; Yp Topo-I inh: 29; BH1578 lux ind: inactive

How did COc1ccc(NC(=O)N(C)C[C@@H]2Oc3ccc(NC(=O)Nc4cccc5ccccc45)cc3C(=O)N([C@@H](C)CO)C[C@@H]2C)cc1 do in these assays?
TcdB GH inh: 1; Mtb BioA inh: -5

What do the screens show for `Cc1cc(C(=O)N/N=C/c2cccc([N+](=O)[O-])c2)c2ccccc2n1`?
PfHsp40 yeast: 34*; TcdB GH inh: 2; VHR inh abs: -2; Yp Topo-I inh: -6; BH1578 lux ind: 0

How did CC(C)(C)c1ccc(/C=N/OCC(=O)NCc2ccc(F)cc2)cc1 do in these assays?
PfHsp40 yeast: 74*; TcdB GH inh: -3; VHR inh abs: 5; Yp Topo-I inh: 12; BH1578 lux ind: 0

How did Cc1ccc(S(=O)(=O)N2CCOCC2)cc1C(=O)NCCCN1CCCC1=O do in these assays?
TcdB GH inh: 11*; Mtb BioA inh: -4; Yp Topo-I inh: -3; BH1578 lux ind: 1

Results for COc1cc(/C=C/CN2CCC(CO)(CC3CCCCO3)CC2)ccc1O (stereo not drawn) ?
PfHsp40 yeast: 0; TcdB GH inh: 4; VHR inh abs: 51*; Yp Topo-I inh: 1; BH1578 lux ind: 1

How did CC(C)(C)c1ccc(-c2noc(CCC(=O)N3CCOCC3)n2)cc1 do in these assays?
PfHsp40 yeast: 0; TcdB GH inh: 5; VHR inh abs: 12; Yp Topo-I inh: 10; BH1578 lux ind: -1

How did COc1ccc(NC(=O)CN2C(=O)S/C(=C/c3cccn3-c3ccc(C(=O)O)cc3)C2=O)cc1 do in these assays?
PfHsp40 yeast: -1; TcdB GH inh: 2; Mtb BioA inh: 0; VHR inh abs: 57*; Yp Topo-I inh: 5; BH1578 lux ind: 0

How did Cn1c(=O)c(C(=O)c2ccccc2)nc2ccccc21 do in these assays?
PfHsp40 yeast: 1; Mtb BioA inh: 1; VHR inh abs: 52*; Yp Topo-I inh: 5; BH1578 lux ind: 0

How did Cn1cccc1/C=N\NC(=O)c1cncc(Br)c1 do in these assays?
TcdB GH inh: 0; Mtb BioA inh: 1; VHR inh abs: 21; Yp Topo-I inh: -9; BH1578 lux ind: inactive

How did Cc1coc2c1c(C)cc1oc(=O)c(CC(=O)NCCC(=O)O)c(C)c12 do in these assays?
PfHsp40 yeast: -1; TcdB GH inh: 1; Mtb BioA inh: -1; VHR inh abs: -29; Yp Topo-I inh: 4; BH1578 lux ind: 0

What do the screens show for `O/N=C(\c1ccc(Cl)cc1Cl)c1ncc(C(F)(F)F)cc1Cl`?
PfHsp40 yeast: 380*; Mtb BioA inh: 4; VHR inh abs: -16; Yp Topo-I inh: -12; BH1578 lux ind: 0

Results for COc1ccc(S(=O)(=O)N(C)C[C@@H]2OCCCC[C@H](C)Oc3ccc(NS(=O)(=O)c4ccccc4)cc3C(=O)N([C@H](C)CO)C[C@@H]2C)cc1 ?
TcdB GH inh: 1; Mtb BioA inh: 0

Results for Cc1nc2ccc(NC(=O)COc3cccc(F)c3)cc2s1 ?
PfHsp40 yeast: 242*; TcdB GH inh: 3; VHR inh abs: 6; Yp Topo-I inh: -3; BH1578 lux ind: inactive

Results for C(=N\Nc1nc(N2CCOCC2)nc(N2CCOCC2)n1)/c1ccco1 ?
VHR inh abs: 22

How did O=c1cc(-c2cccc(F)c2)oc2ccccc12 do in these assays?
PfHsp40 yeast: 2; TcdB GH inh: 0; Mtb BioA inh: 1; Yp Topo-I inh: 3; BH1578 lux ind: inactive

How did CCCCCCC(=O)Nc1nc(C)c(-c2csc(Nc3cc(OC)ccc3OC)n2)s1 do in these assays?
PfHsp40 yeast: 0; TcdB GH inh: 0; Mtb BioA inh: 1; VHR inh abs: 127; Yp Topo-I inh: -23; BH1578 lux ind: -7

What do the screens show for `Cc1ccccc1NC(=O)C(C)SCc1ccccc1` (stereo not drawn)?
PfHsp40 yeast: 0; TcdB GH inh: 3; Mtb BioA inh: 1; VHR inh abs: 52*; Yp Topo-I inh: -3; BH1578 lux ind: 0

What do the screens show for `CC(C)NC(=O)Nc1ccc2c(c1)C(=O)N([C@H](C)CO)C[C@H](C)[C@@H](CN(C)C(=O)Cc1ccccc1)OCCCC[C@H](C)O2`?
TcdB GH inh: 1; Mtb BioA inh: 0

Results for CC(C)(C)OC(=O)NCc1ccc(NC(=O)c2nc[nH]c2C(=O)NCCNC(=O)c2[nH]cnc2C(=O)Nc2ccc(CNC(=O)OC(C)(C)C)cc2)cc1 ?
PfHsp40 yeast: -1; Mtb BioA inh: 0; Yp Topo-I inh: 79*; BH1578 lux ind: inactive

How did FC(F)(F)c1nc(NCc2ccccc2)c2nnn(Cc3ccccc3)c2n1 do in these assays?
PfHsp40 yeast: 0; TcdB GH inh: 1; Mtb BioA inh: 1; VHR inh abs: 9; Yp Topo-I inh: -2; BH1578 lux ind: 1

Results for CCn1ncc(/C=N\NC(=O)c2ccc3c(c2)c(C)c(C)n3Cc2ccccc2)c1C ?
PfHsp40 yeast: 0; Mtb BioA inh: -3; VHR inh abs: 15; Yp Topo-I inh: 6; BH1578 lux ind: inactive

What do the screens show for `O=C(C1c2ccccc2C(=O)N2CCc3ccccc3C12)N1CCC2(CC1)OCCO2` (stereo not drawn)?
PfHsp40 yeast: 0; VHR inh abs: 19; Yp Topo-I inh: 0; BH1578 lux ind: 0

Results for O=C(O)c1ccc(NC(=O)c2cn(-c3ccccc3)nc2-c2ccc(Br)cc2)cc1 ?
PfHsp40 yeast: 69*; TcdB GH inh: 1; VHR inh abs: 29; Yp Topo-I inh: 9; BH1578 lux ind: -2

How did Cn1nnc2cc(NC(=O)Nc3cccc(Cl)c3)ccc21 do in these assays?
PfHsp40 yeast: 1; TcdB GH inh: -7; Mtb BioA inh: 0; VHR inh abs: 2; Yp Topo-I inh: -6; BH1578 lux ind: -1

What do the screens show for `Cc1cccc(Nc2nc(-c3ccncc3)cs2)c1`?
PfHsp40 yeast: 0; TcdB GH inh: 1; VHR inh abs: 51*; Yp Topo-I inh: -2; BH1578 lux ind: inactive

Compound activity as filed in PubChem.
